The values below come from PubChem BioAssay (EPA / NIEHS).

Read-out in experiment [1]: NAD(P)H dehydrogenase [quinone] 1 (NQO1), NQO1 (gene 1728)
Briefly: LTEA_HepaRG_NQO1: Life Technologies and Expression Analysis (LTEA) Assay for NAD(P)H dehydrogenase [quinone] 1 (NQO1) using HepaRG (AID 2283526). To be noted: mRNA level, 48 h; actives raise or lower the signal. The gist of the method: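 qRT-PCR read-out (Fluidigm TaqMan), normalized to three housekeeping genes, after 48 h chemical exposure of HepaRG cells. Concentrations: eight points, top 100 uM, half-log steps, 0.5% DMSO vehicle. Gain or loss of signal fitted relative to DMSO.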

Read-out in experiment [2]: Nuclear factor erythroid 2-related factor 2 (Homo sapiens) (UniProt Q16236)
Briefly: LTEA_HepaRG_NFE2L2: Life Technologies and Expression Analysis (LTEA) Assay for Nuclear factor erythroid 2-related factor 2 (NFE2L2) Transcription Factor using HepaRG (AID 2283527). The conditions noted are these: mRNA level, 48 h; actives raise or lower the signal. The procedure, abridged: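 Human liver HepaRG line treated in duplicate for 48 h with an eight-point series topping at 100 uM. Gene expression of NFE2L2 by qRT-PCR, bidirectionally fitted against the vehicle control.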

Read-out in experiment [3]: succinate dehydrogenase complex iron sulfur subunit B (SDHB), SDHB (gene 6390)
The experiment in a line: LTEA_HepaRG_SDHB: Life Technologies and Expression Analysis (LTEA) Assay for succinate dehydrogenase complex iron sulfur subunit B (SDHB) using HepaRG (AID 2283528). The conditions noted are these: mRNA level, 48 h; actives raise or lower the signal. The gist of the method:
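SDHB transcript level read by TaqMan qRT-PCR, housekeeping-normalised (ACTB, GAPDH, POLR2A), after 48 h chemical treatment of plated HepaRG cells; eight concentrations top 100 uM, half-log steps, 0.5% DMSO, duplicates; fitted both directions against DMSO.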

Read-out in experiment [4]: Signal transducer and activator of transcription 3 (Homo sapiens) (UniProt P40763)
Briefly: LTEA_HepaRG_STAT3: Life Technologies and Expression Analysis (LTEA) Assay for Signal transducer and activator of transcription (STAT3) using HepaRG (AID 2283529). To be noted: mRNA level, 48 h; actives raise or lower the signal. The gist of the method: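 In this transcriptional endpoint, HepaRG cultures receive test chemicals at up to 100 uM for 48 h, tested in duplicate. STAT3 mRNA is normalized to ACTB, GAPDH and POLR2A.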

Read-out in experiment [5]: sulfotransferase 2A1 (SULT2A1), SULT2A1 (gene 6822)
The experiment in a line: LTEA_HepaRG_SULT2A1: Life Technologies and Expression Analysis (LTEA) Assay for sulfotransferase 2A1 (SULT2A1) using HepaRG (AID 2283531). To be noted: mRNA level, 48 h; actives raise or lower the signal. The gist of the method: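 HepaRG, 48 h chemical exposure, 8-pt half-log curve from 100 uM in 0.5% DMSO, duplicates. Readout: TaqMan qRT-PCR of SULT2A1 mRNA, housekeeping-normalized. Bidirectional fit vs DMSO baseline.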

Read-out in experiment [6]: Transforming Growth Factor (TGFA), TGFA (gene 7039)
Briefly: LTEA_HepaRG_TGFA: Life Technologies and Expression Analysis (LTEA) Assay for Transforming Growth Factor (TGFA) using HepaRG (AID 2283532). The conditions noted are these: mRNA level, 48 h; actives raise or lower the signal. The gist of the method: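 Gene expression of TGFA was quantified by qRT-PCR after human HepaRG cells were treated for 48 h with test chemicals (eight concentrations, highest 100 uM, 0.5% DMSO). Activity in either direction was fitted relative to DMSO.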

Read-out in experiment [7]: Transforming Growth Factor (TGFB1), TGFB1 (gene 7040)
Briefly: LTEA_HepaRG_TGFB1: Life Technologies and Expression Analysis (LTEA) Assay for Transforming Growth Factor (TGFB1) Transporter using HepaRG (AID 2283533). The conditions noted are these: mRNA level, 48 h; actives raise or lower the signal. The procedure, abridged:
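qRT-PCR readout of TGFB1 transcript in HepaRG lysates, normalized to three housekeeping genes; gain or loss of signal fitted relative to 0.5% DMSO vehicle. Exposure: 48 h, 8-point curve from 100 uM, duplicate wells.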

Read-out in experiment [8]: TIMP1, TIMP1 (gene 7076)
Briefly: LTEA_HepaRG_TIMP1: Life Technologies and Expression Analysis (LTEA) Assay for TIMP1 using HepaRG (AID 2283534).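 Also: TaqMan qRT-PCR signal normalized to ACTB GAPDH and POLR2A housekeeping genes.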 To be noted: mRNA level, 48 h; actives raise or lower the signal. The procedure, abridged:
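HepaRG, 48 h exposure, 8-pt half-log series from 100 uM in 0.5% DMSO, duplicates; TIMP1 transcript by Fluidigm qRT-PCR, housekeeping-normalized; bidirectional curve fit vs DMSO baseline.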

Read-out in experiment [9]: Tumor necrosis factor receptor 1 (TNFRSF1A), TNFRSF1A (gene 7132)
Briefly: LTEA_HepaRG_TNFRSF1A: Life Technologies and Expression Analysis (LTEA) Assay for Tumor necrosis factor receptor 1 (TNFRSF1A) using HepaRG (AID 2283535). To be noted: mRNA level, 48 h; actives raise or lower the signal. The gist of the method: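 HepaRG, 48 h plating then 48 h chemical exposure, serum-free induction media; 8-pt CRC from 100 uM, half-log, 0.5% DMSO vehicle, duplicates. Readout: TaqMan qRT-PCR (Fluidigm), housekeeping-gene normalized; bidirectional fit vs DMSO.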

Read-out in experiment [10]: Thyroid Hormone Responsive (THRSP), THRSP (gene 7069)
Briefly: LTEA_HepaRG_THRSP: Life Technologies and Expression Analysis (LTEA) Assay for Thyroid Hormone Responsive (THRSP) using HepaRG (AID 2283536). To be noted: mRNA level, 48 h; actives raise or lower the signal. The gist of the method:
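Cell model: human HepaRG, approx. 100,000 cells/well, 0.5% DMSO vehicle. Exposure lasts 48 h; phenobarbital 1 mM serves as induction positive control. Gene expression is measured by qRT-PCR against three endogenous control genes.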

Read-out in experiment [11]: Cellular tumor antigen p53 (Homo sapiens) (UniProt P04637)
The experiment in a line: LTEA_HepaRG_TP53: Life Technologies and Expression Analysis (LTEA) Assay for Tumor Protein P53 (TP53) using HepaRG (AID 2283537). To be noted: mRNA level, 48 h; actives raise or lower the signal. The procedure, abridged: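 TP53 transcript measured by qRT-PCR, normalized to three housekeeping genes, after 48 h treatment of human HepaRG cultures with chemicals from 100 uM downward in half-log steps (0.5% DMSO vehicle, serum-free induction medium). Up- or down-regulation fitted against DMSO.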

Read-out in experiment [12]: UDP glucuronosyltransferase (UGT1A1), UGT1A1 (gene 54658)
Briefly: LTEA_HepaRG_UGT1A1: Life Technologies and Expression Analysis (LTEA) Assay for UDP glucuronosyltransferase (UGT1A1) using HepaRG (AID 2283538). To be noted: mRNA level, 48 h; actives raise or lower the signal. The gist of the method:
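HepaRG, 48 h chemical exposure (top 100 uM, half-log 8-pt, 0.5% DMSO vehicle), duplicate wells; qRT-PCR (TaqMan, Fluidigm array) for UGT1A1 mRNA, housekeeping-normalized; bidirectional curve fit vs DMSO baseline.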

Read-out in experiment [13]: UDP glucuronosyltransferase (UGT1A6), UGT1A6 (gene 54578)
The experiment in a line: LTEA_HepaRG_UGT1A6: Life Technologies and Expression Analysis (LTEA) Assay for UDP glucuronosyltransferase (UGT1A6) using HepaRG (AID 2283539). To be noted: mRNA level, 48 h; actives raise or lower the signal. The procedure, abridged:
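qRT-PCR readout of UGT1A6 mRNA (normalized to ACTB/GAPDH/POLR2A) in differentiated HepaRG cells after 48 h chemical exposure; 8 concentrations, top 100 uM, half-log steps, 0.5% DMSO. Bidirectional curve fit relative to DMSO baseline.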

Read-out in experiment [14]: X-box binding protein 1 (XBP1), XBP1 (gene 7494)
Briefly: LTEA_HepaRG_XBP1: Life Technologies and Expression Analysis (LTEA) Assay for X-box binding protein 1 (XBP1) using HepaRG (AID 2283540). The conditions noted are these: mRNA level, 48 h; actives raise or lower the signal. The procedure, abridged:
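HepaRG, 48 h exposure, 8-pt half-log CRC top 100 uM, 0.5% DMSO vehicle, duplicates. Readout: TaqMan qRT-PCR of XBP1 mRNA, housekeeping-normalised (ACTB/GAPDH/POLR2A); bidirectional fit vs DMSO baseline.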

A short description of experiment [15]: LTEA_HepaRG_LDH_cytotoxicity: Cytotoxicity Assessment in the Life Technologies and Expression Analysis (LTEA) Assay (AID 2283563; active = hit-call score of the fitted dose curve at least 0.9, where 1 is the maximum). The procedure, abridged: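 HepaRG (human liver line), 48 h exposure, 8-pt half-log series from 100 uM, 0.5% DMSO vehicle, duplicates. Read-out: LDH in spent medium. Positive-direction fit vs DMSO baseline.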
The nature of experiment [16]: ATG_XTT_Cytotoxicity: Cytotoxicity Assessment in the Attagene TRANS-FACTORIAL HepG2 Assay (AID 2283584; active = hit-call score of the fitted dose curve at least 0.9, where 1 is the maximum). The gist of the method: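 XTT readout of cell number in transfected HepG2 cells, 24 h post-dosing; DMSO serves as negative control and baseline, with activity taken as loss of viability signal.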
The nature of experiment [17]: TOX21_p53_BLA_p2_viability: Viability Assessment in the Tox21 HCT-116 p53 Agonism Beta-lactamase Assay, Phase 2 (AID 2283591; active = hit-call score of the fitted dose curve at least 0.9, where 1 is the maximum;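 also: actives lower the ATP signal meaning cytotoxicity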). The gist of the method: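 HCT-116 p53-bla cells (4000/well) rested 5 h at 37C, then received compounds in DMSO (217-fold dilution) for 16 h at 37C, 5% CO2. After the CCF4 read, CellTiter-Glo was added; ATP luminescence was read after 30 min at room temperature.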

Read-out in experiment [18]: solute carrier (SLCO1B1), SLCO1B1 (gene 10599)
The experiment in a line: LTEA_HepaRG_SLCO1B1: Life Technologies and Expression Analysis (LTEA) Assay for solute carrier (SLCO1B1) using HepaRG (AID 2283530). To be noted: mRNA level, 48 h; actives raise or lower the signal. The gist of the method: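 SLCO1B1 transcript read by qRT-PCR (Fluidigm arrays), normalized to three housekeeping genes, after 48 h chemical exposure of HepaRG cells; bidirectional concentration-response fitting versus 0.5% DMSO baseline. Eight-point half-log series, maximum 100 uM.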

Experiment [19] has as its target Cellular tumor antigen p53 (Homo sapiens) (UniProt P04637). Briefly: TOX21_p53_BLA_p2_ratio: Tox21 HCT-116 p53 Agonism Beta-lactamase Assay, Ratio, Phase 2 (AID 2283592; active = hit-call score of the fitted dose curve at least 0.9, where 1 is the maximum). The gist of the method:
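Readout: blue/green (460/530 nm) FRET emission ratio after 2 h CCF4-AM loading at room temperature, excitation 405 nm. HCT116 p53 bla cells, 16 h compound exposure at 37C, 5% CO2; agonist direction fitted against DMSO baseline.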

The nature of experiment [20]: TOX21_p53_BLA_p3_viability: Viability Assessment in the Tox21 HCT-116 p53 Agonism Beta-lactamase Assay, Phase 3 (AID 2283593; active = hit-call score of the fitted dose curve at least 0.9, where 1 is the maximum;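 also: cells exposed to compound for 16 h before reading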). The procedure, abridged: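 HCT-116 cells (4000/well) rested 5 h at 37C, then got DMSO compounds by pin tool (217-fold dilution) for 16 h at 37C, 5% CO2. After the bla read, CellTiter-Glo was added and luminescence read at 30 min, room temperature.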

Each structure is given as a SMILES string. Records with an inconclusive call do not appear. The source made the active and inactive calls. The calls were made as follows, unless noted: active = hit-call score of the fitted dose curve at least 0.9, where 1 is the maximum; inactive = score below 0.9.

Sequence of Cellular tumor antigen p53 (Homo sapiens) (P04637 whole entry, looked up): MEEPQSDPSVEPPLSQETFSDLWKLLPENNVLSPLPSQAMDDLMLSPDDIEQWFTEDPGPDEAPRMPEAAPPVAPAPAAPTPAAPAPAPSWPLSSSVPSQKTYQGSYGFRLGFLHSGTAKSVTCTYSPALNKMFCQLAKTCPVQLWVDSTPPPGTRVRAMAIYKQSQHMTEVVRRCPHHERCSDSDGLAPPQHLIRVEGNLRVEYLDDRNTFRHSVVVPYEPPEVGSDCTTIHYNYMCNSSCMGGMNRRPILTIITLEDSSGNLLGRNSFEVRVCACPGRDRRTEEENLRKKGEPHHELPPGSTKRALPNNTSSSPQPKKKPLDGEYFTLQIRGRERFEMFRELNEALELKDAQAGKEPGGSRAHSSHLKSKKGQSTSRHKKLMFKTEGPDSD
Sequence of Signal transducer and activator of transcription 3 (Homo sapiens) (P40763 whole entry, looked up): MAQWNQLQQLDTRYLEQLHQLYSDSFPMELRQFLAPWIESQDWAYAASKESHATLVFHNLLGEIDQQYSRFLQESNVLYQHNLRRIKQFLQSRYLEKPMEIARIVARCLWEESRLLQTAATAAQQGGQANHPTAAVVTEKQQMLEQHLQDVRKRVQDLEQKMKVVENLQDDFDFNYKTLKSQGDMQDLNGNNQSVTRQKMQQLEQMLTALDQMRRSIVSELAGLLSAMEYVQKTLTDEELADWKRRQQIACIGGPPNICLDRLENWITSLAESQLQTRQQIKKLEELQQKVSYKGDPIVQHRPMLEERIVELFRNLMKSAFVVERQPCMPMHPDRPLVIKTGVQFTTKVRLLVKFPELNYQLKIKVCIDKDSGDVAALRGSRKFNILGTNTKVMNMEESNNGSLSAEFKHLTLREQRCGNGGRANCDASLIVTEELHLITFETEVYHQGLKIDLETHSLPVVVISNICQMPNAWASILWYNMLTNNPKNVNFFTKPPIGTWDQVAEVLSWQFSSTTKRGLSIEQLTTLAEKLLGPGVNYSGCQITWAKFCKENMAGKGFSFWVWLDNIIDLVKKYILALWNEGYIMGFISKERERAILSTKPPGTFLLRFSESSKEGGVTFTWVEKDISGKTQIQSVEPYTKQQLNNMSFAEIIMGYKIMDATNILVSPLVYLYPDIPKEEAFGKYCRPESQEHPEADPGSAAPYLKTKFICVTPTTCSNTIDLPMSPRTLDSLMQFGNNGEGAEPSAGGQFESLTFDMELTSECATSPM
Sequence of Nuclear factor erythroid 2-related factor 2 (Homo sapiens) (Q16236 whole entry, looked up): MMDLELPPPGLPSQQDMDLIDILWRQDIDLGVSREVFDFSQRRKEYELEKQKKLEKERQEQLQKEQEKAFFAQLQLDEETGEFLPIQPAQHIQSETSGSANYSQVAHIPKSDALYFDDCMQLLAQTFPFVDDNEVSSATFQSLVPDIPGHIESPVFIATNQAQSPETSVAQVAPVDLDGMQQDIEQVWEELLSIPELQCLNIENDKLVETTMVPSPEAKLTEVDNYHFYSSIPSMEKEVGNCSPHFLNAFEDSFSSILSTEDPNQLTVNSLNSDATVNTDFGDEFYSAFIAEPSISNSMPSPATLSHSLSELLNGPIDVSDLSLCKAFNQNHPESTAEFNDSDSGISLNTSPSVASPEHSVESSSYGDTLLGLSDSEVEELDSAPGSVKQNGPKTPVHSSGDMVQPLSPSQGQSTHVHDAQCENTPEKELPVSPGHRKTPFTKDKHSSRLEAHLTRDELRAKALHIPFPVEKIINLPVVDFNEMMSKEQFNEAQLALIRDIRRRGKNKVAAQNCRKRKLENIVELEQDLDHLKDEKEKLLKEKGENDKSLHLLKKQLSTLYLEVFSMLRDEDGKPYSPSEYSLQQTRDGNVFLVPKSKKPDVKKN

As for `COc1ccc(C(=CC(=O)N2CCOCC2)c2ccc(Cl)cc2)cc1OC`, the result in experiment [1], in [2], in [3], in experiment [4], in [5] and in experiment [6] was inactive. Further, the call in [7], in experiment [8], in [9], in experiment [11], in experiment [13] and in experiment [14] was inactive. The molecule was called inactive in experiment [15], in experiment [16] and in experiment [17]. The figures for the half-maximal activity concentration (AC50) in experiment [10] and in experiment [12] were 63.8 µM (active) and 11.1 µM (active), respectively.
As to `CSc1nc(NC(C)C)nc(NC(C)C)n1`, the molecule was called inactive in experiment [1], in experiment [2], in experiment [3], in [4], in experiment [6] and in experiment [7]. For the same molecule, the call in experiment [8], in [9], in experiment [11], in experiment [13], in experiment [15] and in experiment [19] was inactive. In addition, the half-maximal activity concentration (AC50) (as a rule, the midpoint of the concentration-response curve, whichever way the signal moves) in experiment [18] was 50 µM (active); in [5], 84.9 µM (active); in experiment [10], 76.7 µM (active); in experiment [12], 2.47 µM (active); in experiment [14] it was 50 µM (active).
In the case of `CC(C)=CC1C(C(=O)OCN2C(=O)C3=C(CCCC3)C2=O)C1(C)C` (stereo not drawn), the call in experiment [1], in experiment [2], in experiment [3], in [4], in [18] and in experiment [5] was inactive. The outcome in experiment [6], in experiment [7], in experiment [8], in experiment [9], in experiment [10] and in experiment [11] was inactive. Besides, the molecule was called inactive in [12], in [13], in [14], in experiment [15], in [17] and in experiment [19]. The outcome in experiment [20] was inactive.
On to `CCCOc1nn(C(=O)NS(=O)(=O)c2ccccc2C(=O)OC)c(=O)n1C`, for which the call in experiment [1], in [2], in experiment [3], in experiment [4], in [5] and in experiment [6] was inactive. Further, the call in [7], in [8], in [9], in experiment [10], in experiment [11] and in [12] was inactive. Besides, the result in [13], in [14] and in [15] was inactive.
